Test results from PubChem BioAssay (NCATS).
Results filed as inconclusive are left out. The source made the active and inactive calls. The call rests on the fitted dose curve; in most records, active means well fitted inhibition curve with a large enough effect; inconclusive means small, poorly fitted or top-dose-only effect; inactive means flat fitted curve, though single readings scatter.

Experiments:
Experiment in all cases: qHTS profiling for inhibitors of Plasmodium falciparum proliferation (AID 504749); further: nearly all actives have a fitted effect of over 60% in size
Details in all cases: P. falciparum in erythrocytes, SYBR Green DNA, 72 h; series mostly up to 28.7 µM
CP256 = test system: CP256
In short: (§1)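 Infected RBCs, 0.3% parasitemia/2.5% Hct final; cpd 72 h, 37 C, 5% CO2; lysis buffer with saponin/triton/SYBR Green I, o/n RT dark; FI 485/535; norm. to artemisinin (0.29 uM) and DMSO.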

CP260 = test system: CP260
In short: as §1

CP262 = test system: CP262
In short: as §1

CP265 = test system: CP265
In short: as §1

CP266 = test system: CP266
In short: as §1

CP268 = test system: CP268
In short: as §1

CP269 = test system: CP269
In short: as §1

CP286 = test system: CP286
In short: as §1

CP291 = test system: CP291
In short: as §1

CP297 = test system: CP297
In short: as §1

CP305 = test system: CP305
In short: as §1

CP315 = test system: CP315
In short: as §1

CP325 = test system: CP325
In short: as §1

CP329 = test system: CP329
In short: as §1

CP335 = test system: CP335
In short: as §1

DFO2036 = test system: DFO2036
In short: as §1

DIV14 = test system: DIV14
In short: as §1

DIV17 = test system: DIV17
In short: as §1

DIV30 = test system: DIV30
In short: as §1

Dd2 = test system: Dd2
In short: as §1

ECU = test system: ECU
In short: as §1

FAB9 = test system: FAB9
In short: as §1

GB4 = test system: GB4
In short: as §1

HB3 = test system: HB3
In short: as §1

ICS = test system: ICS
In short: as §1

JCK = test system: JCK
In short: as §1

N140 = test system: N140
In short: as §1

P93_24 = test system: P93_24
In short: as §1

P94_40 = test system: P94_40
In short: as §1

PAD = test system: PAD
In short: as §1

PC15 = test system: PC15
In short: as §1

PC26 = test system: PC26
In short: as §1

PC49 = test system: PC49
In short: as §1

SC27B = test system: SC27B
In short: as §1

TAB109 = test system: TAB109
In short: as §1

TAB113 = test system: TAB113
In short: as §1

TAB165 = test system: TAB165
In short: as §1

W2 = test system: W2
In short: as §1

Measured: Potency

C[N+]1([O-])[C@H]2CC[C@H]1CC(OC(=O)[C@@H](CO)c1ccccc1)C2 (stereo partly drawn)
inactive: all assays above
